In PubChem BioAssay (Tox21):
Results filed as inconclusive are left out. Values without a mark were called inactive. Activity calls are given as the source filed them. Calls follow the shape of the full dose curve.

assay: Nuclear factor erythroid 2-related factor 2/antioxidant responsive element (Nrf2/ARE) small molecule agonists: luciferase reporter gene qHTS assay in human keratinocytes (AID 1919969); conditions: KeratinoSens HaCaT ARE-luciferase, luminescence, 24 h; series mostly up to 92.4 µM; activity, positive = activation: at the top concentration; also: nearly all actives have a fitted effect of over 35% in size
Text: National Center for Advancing Translational Sciences [NCATS]
Division of Preclinical Innovation [DPI]
U.S. Environmental Protection Agency [EPA]
National Institutes of Environmental Health Sciences [NIEHS]
National Toxicology Program [NTP]
U.S. Food and Drug Administration [FDA]
Oxidative stress has been implicated in the pathogenesis of a variety of diseases ranging from cancer to neurodegeneration. The antioxidant response element (ARE) signaling pathway plays an important role in the amelioration of oxidative stress. The KeratinoSens (Givaudan, Switzerland) is an in vitro test method which quantifies luciferase induction as a measure of activation of Keap1-Nrf2-antioxidationt/electrophile response element (ARE) dependant pathway in HaCaT human keratinocytes stably transfected with a selectable plasmid. The KeratinoSens assay is a cell-based assay with a reporter cell line to detect potential skin sensitizers by their ability to induce the Nrf2/ARE-response. The activation of the report gene under culture conditions can be detected by ONE-Glo Luciferase Assay System (Promega, Madison, WI). This cell line has been used to screen the Tox21 10K compound library to identify agonists that induce oxidative stress. The cytotoxicity of the Tox21 compound library against the KS-ARE cell line was tested in parallel by measuring the cell viability using CellTiter- Fluor assay system (Promega, Madison, WI) in the same wells.
HaCaT derived cell line KeratinoSens were dispensed at 1,500 cells/5uL/well in 1536-well white wall/solid bottom plates using a Multidrop Combi (ThermoFisher Scientific, Waltham, MA) dispenser. After the assay plates were incubated at 37 C/5% CO2 for 5 h, 23 nL of compounds dissolved in DMSO, positive controls or DMSO only was transferred to the assay plate by a pintool workstation (Kalypsys, San Diego, CA). The plates were incubated at 37 C/5% CO2 for 23 h, followed by addition of 1uL/well of CellTiter-Fluor reagent into the assay plates using a Flying Reagent Dispenser (Aurora Discovery, San Diego, CA) for cell viability readout that measures cytotoxicity. After 1 h incubation at 37 C/5% CO2 the fluorescence intensity was measured using a ViewLux (PerkinElmer, Shelton, CT) plate reader. Then 4uL/well of One-Glo were added using a Flying Reagent Dispenser. After the plates were incubated at room temperature for 30 min, the luminescence intensity in the assay plates was measured using ViewLux plate reader.
% is scaled to controls: 0 for no effect and ±100 for the full control effect; potency is read from the fitted curve at half-maximal effect.

Structure (SMILES)	Potency	activity, positive = activation
O=C(O)Cc1ccc(OCCNC[C@H](O)c2ccccc2)cc1	33.5 µM (active)	
C1CCC2(CCCCO2)OC1		-6.56%
ClCCOCCOCCCl		-4.08%
CN[C@H]1CC[C@@H](c2ccc(Cl)c(Cl)c2)c2ccc(S(N)(=O)=O)cc21		-46.2%
CCCCOCCOCCOCCOCCO		-6.15%
C(=C(c1ccccc1)c1ccccc1)c1ccccc1	27.3 µM (active)	
CCCCCCCCCCCCCCOS(=O)(=O)O		-40%
COc1cc(C=C2CCC/C(=C\c3ccc(O)c(OC)c3)C2=O)ccc1O	6.68 µM (active)	
FC(F)(Cl)C(F)(Cl)Cl		-4.86%
CC(=O)OC(C)C[N+](C)(C)C (stereo not given)		-1.02% [at 42.5 µM]
CNCCCC1c2ccccc2C=Cc2ccccc21		-21% [at 42.5 µM]
c1ccc2c(c1)CCCC2C1=NCCN1 (stereo not given)		-4.67% [at 42.5 µM]
CN(C)CC[C@@H](c1ccc(Br)cc1)c1ccccn1		-6.95% [at 42.5 µM]
CC1(COc2ccc(CC3SC(=O)NC3=O)cc2)CCCCC1 (stereo not given)	29.8 µM (active)	
N#CCCOCCOCCC#N		-7.75%
CCOc1ccccc1OCCN[C@H](C)Cc1ccc(OC)c(S(N)(=O)=O)c1		-1.59% [at 42.5 µM]
Cc1cc(CCN2CCN(c3nsc4ccccc34)CC2)cc2c1NC(=O)CC2(C)C		-9.38%
N[C@@H](CS)C(=O)O		2.04%
CCCCCCC#CC(=O)OC		0.268%
O=CNc1ccccc1		4.41%

Structure (SMILES)	Potency	activity, positive = activation
c1ccc(OCc2ccc(CCCN3CCOCC3)cc2)cc1		21.8% [at 42.5 µM]
Fc1ccc(C(c2ccc(F)cc2)N2CCN(C/C=C/c3ccccc3)CC2)cc1		-42% [at 42.5 µM]
Cc1ccc(N)cc1O	24.3 µM (active)	
C[C@]12CCC(=O)C=C1C=C[C@@H]1[C@@H]2CC[C@@]2(C)[C@H]1CC[C@@]21CCC(=O)O1		2.49% [at 42.5 µM]
C=C1C(C)(C)[C@@]2(Cl)C(Cl)[C@]1(Cl)C(Cl)(Cl)C2(Cl)Cl (stereo not given in full)	9.51 µM (active)	
Cc1ccc(NC(=O)c2ccc(CN3CCN(C)CC3)cc2)cc1Nc1nccc(-c2cccnc2)n1		26.9% [at 42.5 µM]
CCc1cccc2c(CCO)c[nH]c12		6.97% [at 42.5 µM]
O=C1c2c(O)ccc([N+](=O)[O-])c2C(=O)c2c([N+](=O)[O-])ccc(O)c21	6.06 µM (active)	
CCCCN1C[C@H](O)[C@@H](O)[C@H](O)[C@H]1CO		-0.0025% [at 42.5 µM]
Nc1c(I)cc(I)c(C(=O)N(CCC(=O)O)c2ccccc2)c1I		-0.24% [at 42.5 µM]
CCCC(=O)O[C@]1(C(=O)COC(=O)CC)CC[C@H]2[C@@H]3CCC4=CC(=O)CC[C@]4(C)[C@H]3[C@@H](O)C[C@@]21C		-4.28% [at 19 µM]
COC(C)=O		-2.99%
COC(=O)c1cc(Cl)cc(Cl)c1		0.684%
N#C/C(=C1/SC[C@@H](c2ccc(Cl)cc2Cl)S1)n1ccnc1		-0.557% [at 42.5 µM]
CCCCCCCCCCCCCC(=O)OC		-1.3%
CC(C)(Cc1c[nH]c2ccccc12)NCC(O)COc1ccccc1C#N (stereo not given)		-4.1% [at 42.5 µM]
CCCCCCCCCCC[C@@H](C[C@@H]1OC(=O)[C@H]1CCCCCC)OC(=O)[C@H](CC(C)C)NC=O		16.2% [at 42.5 µM]
O=C(O)CCSSCCC(=O)O		6.17%
CC(=O)OCC(=O)NCCCOc1cccc(CN2CCCCC2)c1		7.86% [at 42.5 µM]
CCCC1CCOC(C)S1 (stereo not given)		3.77%
